Compound activity as filed in PubChem.
Hits are enriched below; roughly 8.1% of the tested compounds scored in any of these assays.
VP16 counter – counter-screen for ROR gamma inhibitors: Gal4-VP16 reporter | Drosophila S2 Gal4-VP16 UAS-luciferase, luminescence, 20 h | Potency, µM (doses to about 53.6 µM), most hits filed as inhibitors | 310,000 compounds, 3.5% hits;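 also: Gal4-VP16 expression switched on by copper sulfate through the metallothionein promoter; nearly all actives have a fitted effect of over 50% in size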
PINK1 modulator – modulators of PINK1 expression. 410,000 compounds, 0.2% hits. PINK1 immunofluorescence, high-content cytometry, 24 h. AID 624263. Potency, µM (doses to about 76.6 µM), most hits filed as activators; active = well fitted activation curve with a large enough effect; inconclusive = small, poorly fitted or top-dose-only effect; cell line not stated here; also: nearly all actives have a fitted effect of over 65% in size
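A stable cell line was treated with compounds at 5 concentrations for 24 hours, with CCCP as control. PINK1 levels and mitochondrial localization were measured by immunofluorescence with mitochondrial, cell and nuclear markers after fixation, read by laser-scanning cytometry.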
Sfp PPTase inh – blocks B. subtilis Sfp PPTase activity; 310,000 compounds, 3.5% hits; Q9F4F7; Potency, µM, usual class: inhibitors; Biochemical Sfp PPTase activity, qHTS;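 also: the enzyme is Sfp with the accession as filed and its product quenches rhodamine fluorescence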
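Buffer: 50 mM Hepes-Na pH 7.6, 10 mM MgCl2, 0.01% Nonidet P-40, 0.01% BSA. Enzyme 15 nM, pre-exposed to compound 15 min; substrates then added and fluorescence change tracked over 30 min.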
Epigenetic reg – regulators of epigenetic silencing causing reporter derepression in mouse cells; murine LDR cells, GFP reporter derepression, 30 h; Potency, µM (series often up to 53.9 µM), usual class: activators; 280,000 compounds, 0.2% hits; also: nearly all actives have a fitted effect of over 60% in size
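Readout is the number of GFP-expressing murine LDR cells, counted by cytometry following washing. Cells were treated with compound for 30 h at 37 C; the stably integrated CMV-GFP locus is normally silent.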
ClpP mod – qHTS Assay for Activators of ClpP | purified B. subtilis ClpP, FRET peptide cleavage, 20 min | 340,000 compounds, 1.9% hits | ATP-dependent Clp protease proteolytic subunit (Bacillus subtilis (strain 168)), P80244 | Potency, µM (highest dose often 57.5 µM); active = well fitted falling curve with a large enough effect; inconclusive = small, poorly fitted or top-dose-only effect; inactive = no such curve, though single readings can be large or run the other way; also: the source files actives as falling curves though it sought activators and does not explain the sign; nearly all actives have a fitted effect of over 65% in size
Target sequence (P80244 whole entry, looked up): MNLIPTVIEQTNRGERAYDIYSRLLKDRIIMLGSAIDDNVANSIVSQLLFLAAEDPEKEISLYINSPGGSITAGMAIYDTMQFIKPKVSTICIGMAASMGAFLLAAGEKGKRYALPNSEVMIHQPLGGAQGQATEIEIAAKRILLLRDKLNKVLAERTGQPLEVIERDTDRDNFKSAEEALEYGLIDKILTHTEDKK
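FRET quenching reversal measured ClpP activation: 10 microg/mL B. subtilis ClpP at pH 8 with the FRET-FV decapeptide, read at 430 nm after 320 nm excitation. The 20-min minus 0-min signal was scaled between DMSO/no-enzyme wells and ADEP (5.8 microM final).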
RORg inh – ROR gamma (mouse) transcription inhibition; AID 2551; P51450; Drosophila S2 Gal4-RORgamma UAS-luciferase reporter, 20 h; Potency, µM (top dose mostly 53.6 µM), usual class: inhibitors; 310,000 compounds, 5.4% hits; also: nearly all actives have a fitted effect of over 60% in size
Target sequence (P51450 whole entry, looked up, the tested form may be a part): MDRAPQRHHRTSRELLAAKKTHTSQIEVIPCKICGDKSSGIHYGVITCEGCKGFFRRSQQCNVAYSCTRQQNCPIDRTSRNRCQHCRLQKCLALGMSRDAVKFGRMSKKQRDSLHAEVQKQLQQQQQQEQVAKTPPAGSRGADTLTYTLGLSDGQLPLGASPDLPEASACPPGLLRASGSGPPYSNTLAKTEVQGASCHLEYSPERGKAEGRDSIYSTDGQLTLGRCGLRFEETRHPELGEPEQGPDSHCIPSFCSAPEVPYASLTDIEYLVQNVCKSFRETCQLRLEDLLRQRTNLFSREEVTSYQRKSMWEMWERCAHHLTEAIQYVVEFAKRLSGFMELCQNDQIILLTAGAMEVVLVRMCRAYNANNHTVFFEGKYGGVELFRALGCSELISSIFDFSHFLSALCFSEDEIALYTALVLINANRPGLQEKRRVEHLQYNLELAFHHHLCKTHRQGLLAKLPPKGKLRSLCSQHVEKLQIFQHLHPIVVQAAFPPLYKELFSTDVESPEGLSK
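ROR gamma transcriptional activity was tracked as Gal4-UAS luciferase output in stably transfected Drosophila Schneider cells, with compound added 1 hr before 700 uM copper sulfate induction and a 20 hr ambient-temperature incubation.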
Of the large screens only hits and unclear results are named; the others gave an inactive call. Unless noted, calls follow the shape of the dose curve; as a rule, active = well fitted curve in the direction sought with a large enough effect; inconclusive = small, poorly fitted or top-dose-only effect, or another doubt; inactive = no such curve, though single readings can be large; an effect the other way counts as inactive or inconclusive.

N#Cc1cnn(-c2ccccc2)c1N	none
CCC1S/C(=C(\C#N)C(=O)NCc2ccco2)N(c2ccc(F)cc2)C1=O (centres undefined)	Sfp PPTase inh 25µM
CC(C)C[C@H](NC(=O)c1[nH]cnc1C(=O)Nc1ccccc1F)C(=O)OC(C)(C)C	none (no result: VP16 counter, Sfp PPTase inh, Epigenetic reg, RORg inh)
CN(C)c1ccc(/C=C/c2ccnc3ccc(F)cc23)cc1	none (no result: VP16 counter, PINK1 modulator, Sfp PPTase inh, Epigenetic reg, RORg inh)
Cc1cc(C)c(NC(=O)CSc2ccc(-c3sc(-c4ccccc4)nc3C)nn2)c(C)c1	Epigenetic reg inconclusive (no result: VP16 counter, Sfp PPTase inh, RORg inh)
COc1ccc(NCc2ccc([N+](=O)[O-])s2)cc1	VP16 counter inconclusive, Epigenetic reg inconclusive
Cc1ccccc1OCC(=O)NCC(c1ccc(Cl)cc1)N1CCCCC1 (centres undefined)	none (no result: VP16 counter, Sfp PPTase inh, RORg inh)
FC(F)Oc1cccc(NC(=S)N2CCN(c3ccccn3)CC2)c1	RORg inh 7.1µM
Cc1ccc(O)c(C2=NNC(c3ccc(Cl)cc3)C2)c1 (centres undefined)	VP16 counter 13µM, RORg inh 7.9µM
Cc1nn(-c2ccccc2)cc1C(=S)Nc1ccccc1	RORg inh 11µM (no result: ClpP mod)
Cc1ccc(C(C)CCN2CCOc3ccc(CN4CCOCC4)cc3C2)o1 (centres undefined)	none (no result: VP16 counter, Sfp PPTase inh, Epigenetic reg, ClpP mod, RORg inh)
C[C@H](NC(=O)c1[nH]cnc1C(=O)Nc1ccccc1)C(=O)OC(C)(C)C	VP16 counter 11µM, RORg inh 2.8µM
CCn1c(C2CCN(Cc3ccccc3)CC2)n[nH]c1=S	none (no result: ClpP mod)
NS(=O)(=O)c1ccc(NC(=S)N2CCC(O)CC2)cc1	Sfp PPTase inh 45µM (no result: ClpP mod)
O=C(COc1cccc(Br)c1)N/N=C1\CCSC1	ClpP mod 22.4µM
Cc1nc2nc(SCc3c(F)cccc3Cl)nn2c(C)c1Cc1ccccc1	ClpP mod inconclusive (no result: VP16 counter, Sfp PPTase inh, RORg inh)
C=CCOC(=O)NC(CC(=Nc1ccc(OC)cc1)C(=O)OC)c1ccccc1 (centres undefined)	none (no result: PINK1 modulator, ClpP mod)
Cc1ccc2c(c1)c1c3n2CCN(C(=O)CN2CCN(C)CC2)C3CCC1 (centres undefined)	ClpP mod inconclusive
COc1ccc(-c2n[nH]c(=S)n2CC(C)C)cc1	VP16 counter inconclusive, RORg inh 10µM
COc1cccc(C(=O)Nc2c(C(=O)N3CCN(c4ccc(F)cc4)CC3)oc3ccccc23)c1	ClpP mod inconclusive (no result: VP16 counter, Sfp PPTase inh, RORg inh)
Cc1ccc(CN(C(=O)c2ccccc2F)c2ccccn2)o1	none (no result: VP16 counter, Sfp PPTase inh, RORg inh)
Cc1ccc(CN(Cc2cc3cccc(C)c3[nH]c2=O)C(=S)NCCCN(C)C)cc1	ClpP mod 22µM
Cc1cccc(N2CCc3c2nc2ccc(Br)cc2c3N)c1	VP16 counter inconclusive, PINK1 modulator inconclusive, Sfp PPTase inh 13µM, ClpP mod inconclusive, RORg inh inconclusive
Cc1ccc(-n2cc(CNCCc3ncc(C)[nH]3)c(-c3ccc(F)cc3)n2)cc1	VP16 counter inconclusive, Sfp PPTase inh 56.2µM (no result: ClpP mod)
COc1ccc(CCNC(=O)CN(c2ccc(C)cc2)S(=O)(=O)c2ccc(OC)cc2)cc1	none (no result: VP16 counter, Sfp PPTase inh, RORg inh)
S=c1[nH]nc(Cc2ccccc2)n1Cc1ccco1	VP16 counter 12.6µM, RORg inh 14.1µM
C/C(=N\NC(=O)C(C)Oc1ccc([N+](=O)[O-])cc1)c1ccccn1 (centres undefined)	VP16 counter 2.2µM, Epigenetic reg 16µM, RORg inh 1.1µM
Cc1ccc(Cl)cc1NC(=O)C1CCN(S(=O)(=O)c2cccc3nonc23)CC1	none (no result: VP16 counter, Sfp PPTase inh, RORg inh)
CN(C)CC(C)(C)CNC(=O)c1cnn(-c2nccc(-c3ccc4c(c3)OCO4)n2)c1-c1ccco1	none (no result: VP16 counter, Sfp PPTase inh, Epigenetic reg, ClpP mod, RORg inh)
CC(C)c1ccc(NC(=O)c2cc(S(=O)(=O)N(C)C3CCCCC3)ccc2F)cc1	none (no result: VP16 counter, Sfp PPTase inh, RORg inh)
COC(=O)c1cccc(Nc2c(-c3cc(Br)ccc3O)nc3nc[nH]n23)c1	none (no result: VP16 counter, Sfp PPTase inh, RORg inh)
Brc1ccc(COc2cccc3cccnc23)cc1	none (no result: VP16 counter, Sfp PPTase inh, Epigenetic reg, RORg inh)
O=C(NCCCc1nc2ccccc2n1CCCOc1ccccc1)C1CCCCC1	none (no result: VP16 counter, Sfp PPTase inh, Epigenetic reg, RORg inh)
CCCCOc1ccc(Cn2c(=O)sc3ccccc32)cc1OC	none (no result: VP16 counter, Sfp PPTase inh, RORg inh)
COc1cccc([C@@H]2Oc3ccc(OC)cc3C[C@H]2O)c1	none (no result: PINK1 modulator, ClpP mod)
COc1cccc(/C=C/c2ccc3cccc(O)c3n2)c1OC	VP16 counter 5.6µM, RORg inh 2.8µM (no result: Epigenetic reg)
CCOC(=O)C1CCN(C(=S)Nc2ccc(S(N)(=O)=O)cc2)CC1	Sfp PPTase inh 45µM
O=C(/C=C(\O)c1ccccc1)c1ccccc1O	VP16 counter 4.5µM, RORg inh 4.5µM (no result: PINK1 modulator, ClpP mod)
Cc1ccc(-c2cc(=O)c3cc(F)ccc3[nH]2)cc1	none
CCCCN(CCCNC(=O)c1cc(Nc2cccc(SC)c2)nc2ccccc12)Cc1ccccc1	Epigenetic reg 35µM, ClpP mod inconclusive (no result: VP16 counter, Sfp PPTase inh, RORg inh)
CSc1cccc(Nc2cc(C(=O)NCCc3ccc(Cl)cc3)c3ccccc3n2)c1	none (no result: VP16 counter, Sfp PPTase inh, RORg inh)
Cc1ccc(NC(=S)NCC2CCN(C(C)c3ccccc3)C2)cc1C (centres undefined)	VP16 counter inconclusive, RORg inh 8.9µM
S=c1[nH]nc(-c2ccc(Cl)cc2Cl)n1Cc1ccccc1	VP16 counter 5.6µM, Sfp PPTase inh inconclusive, RORg inh 2.8µM
CC(C)n1c(=O)c2oc3ccccc3c2n(Cc2ccccc2F)c1=O	ClpP mod inconclusive (no result: VP16 counter, Sfp PPTase inh, RORg inh)
COc1nc(-c2ccccc2)ccc1-c1noc(-c2ccccc2)n1	ClpP mod inconclusive
CCN(CC(=O)Nc1ccccc1SC)Cc1nc2ccccc2c(=O)[nH]1	VP16 counter 0.79µM, Epigenetic reg inconclusive, RORg inh 0.22µM (no result: ClpP mod)
Cc1ccc(N(C)C(=O)c2noc3c2CCCCC3)cc1C	none (no result: VP16 counter, Sfp PPTase inh, RORg inh)
COc1ccc(/C=N/n2cnc3c([nH]c4ccc(F)cc43)c2=O)cc1CN1CCCC1	VP16 counter 11µM, Epigenetic reg inconclusive
CC1(C)CC(=O)C2=C(C1)N(CCN1CCOCC1)C1=C(C(=O)CC(C)(C)C1)C2c1ccc(Cl)cc1	none
C[C@H](NC(=O)c1nc[nH]c1C(=O)N[C@H](C)c1ccccc1)C(=O)OCc1ccccc1	none
Cc1cccc(-c2n[nH]c(=S)n2Cc2ccccc2)c1	VP16 counter 0.56µM, Sfp PPTase inh 79µM, RORg inh 0.79µM
CCc1ccc(Nc2cc(C(=O)NCCCN3CCOCC3)c3ccccc3n2)cc1	Sfp PPTase inh 35µM
c1ccc(N2CCN(c3nc(NCc4ccco4)c4ccccc4n3)CC2)cc1	VP16 counter inconclusive, PINK1 modulator inconclusive, Sfp PPTase inh 31.6µM, ClpP mod inconclusive, RORg inh inconclusive
